Compound activity deposited in PubChem BioAssay by several laboratories.
Shown are actives, neighbours in structure and some others; about 3.2% of the full set was active somewhere.
Calb biofilm kill = kills Candida albicans biofilms. 0.14% of 85,000 active. inhibition, % at 6 µM. AID 834. C. albicans biofilm + clotrimazole, Alamar Blue;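 active means inhibition above 20%; inactive means inhibition below 20%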;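 further: preformed 24 hr biofilms exposed to compound for 48 hr; 0% = biofilm without compound and 100% = blank killed by clotrimazole plus chlorhexidine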
EphB4 ephrin blk = antagonists of human EphB4-ephrin-B2 interaction; P54760; EphB4 LBD / TNYL-RAW-Alexa532 peptide, fluorescence polarization; inhibition, % at 7 µM; 0.15% of 97,000 active; AID 720;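 active means inhibition above the screen-wide mean inhibition plus 3 SD, cut at about 15% in these data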;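 further: 0% = DMSO wells and 100% = excess unlabeled TNYL-RAW peptide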
Target sequence (P54760 whole entry, looked up, the tested form may be a part): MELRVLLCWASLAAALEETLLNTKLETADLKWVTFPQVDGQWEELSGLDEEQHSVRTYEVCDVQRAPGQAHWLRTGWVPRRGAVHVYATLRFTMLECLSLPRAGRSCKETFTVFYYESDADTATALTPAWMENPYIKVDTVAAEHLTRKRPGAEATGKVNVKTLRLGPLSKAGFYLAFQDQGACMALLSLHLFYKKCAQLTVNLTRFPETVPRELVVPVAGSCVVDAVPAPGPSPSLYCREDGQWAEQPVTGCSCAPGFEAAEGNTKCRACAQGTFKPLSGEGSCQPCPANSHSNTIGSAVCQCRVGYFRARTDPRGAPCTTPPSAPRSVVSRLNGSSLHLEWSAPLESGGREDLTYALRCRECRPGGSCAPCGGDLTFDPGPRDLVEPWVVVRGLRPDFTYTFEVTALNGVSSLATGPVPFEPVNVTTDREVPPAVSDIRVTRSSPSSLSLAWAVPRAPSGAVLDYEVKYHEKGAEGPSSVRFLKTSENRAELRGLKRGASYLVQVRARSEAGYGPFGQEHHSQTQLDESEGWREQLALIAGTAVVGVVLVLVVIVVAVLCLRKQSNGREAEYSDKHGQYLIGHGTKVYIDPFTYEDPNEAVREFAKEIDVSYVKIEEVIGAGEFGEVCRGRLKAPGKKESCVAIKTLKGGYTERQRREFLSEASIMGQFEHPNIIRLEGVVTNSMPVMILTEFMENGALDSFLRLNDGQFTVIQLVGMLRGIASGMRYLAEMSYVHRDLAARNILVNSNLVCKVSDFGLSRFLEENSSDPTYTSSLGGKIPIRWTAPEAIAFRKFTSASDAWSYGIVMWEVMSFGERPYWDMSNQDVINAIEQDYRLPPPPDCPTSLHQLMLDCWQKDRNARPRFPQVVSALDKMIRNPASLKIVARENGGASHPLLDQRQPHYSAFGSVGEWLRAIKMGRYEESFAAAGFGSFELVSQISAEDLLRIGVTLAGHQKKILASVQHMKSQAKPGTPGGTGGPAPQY
MT1-MMP txn act = activates MT1-MMP transcription | AID 750 | activation factor at 10 µM | 0.16% of 86,000 active | HT1080 MT1-MMP promoter luciferase reporter, luminescence, overnight; stronger effect = higher value;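 active means activation factor of at least 2 for MT1-MMP transcription at 10 µM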
ERb SRC1 inh = ER-beta (human) coactivator binding inhibition; Q92731; TR-FRET ER-beta LBD / SRC1-Cy5 peptide binding; receptor agonist-loaded with 1 µM estradiol; inhibition, % at 25.6 µM; 1.3% of 86,000 active; AID 633;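 active means compounds whose percent inhibition of the receptor-coactivator binding signal exceeds about 50% in the single-dose screen, limit read from the data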;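 further: 0% = receptor plus peptide wells without compound and 100% = peptide-only wells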
ERa coact pot = ER-alpha (human) coactivator binding potentiation | coactivator binding (% of control), % at 25.6 µM | TR-FRET ERalpha-LBD/SRC-Cy5 coactivator binding, 2 h; 100 = basal binding, no effect | P03372 | 1.3% of 86,000 active | AID 639; in the data active means activity above about 200%;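 further: binding measured in presence of low estradiol as agonist stimulus; 0% = peptide alone without receptor and 100% = receptor with peptide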
ERa coact inh = blocks coactivator binding to human estrogen receptor alpha | P03372 | TR-FRET ER-alpha LBD / SRC-1 peptide, estradiol-bound | inhibition, % at 25.6 µM | 1.7% of 86,000 active; in the data active means inhibition above about 50%;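 further: 0% = receptor plus peptide control and 100% = peptide only without receptor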
* marks the source's active call; other numbers are inactive results; · = not tested or not shown; + = active, no number; [ ] = dose if it differs, or a comment.

SMILES	Calb biofilm kill	EphB4 ephrin blk	MT1-MMP txn act	ERb SRC1 inh	ERa coact pot	ERa coact inh
COc1ccc(C(NC(=O)c2ccc(-c3ccccc3)cc2)c2ccccc2)cc1 (stereo not drawn)	·	0.6	·	·	·	·
O=C(O)c1ccc(CSc2n[nH]c(-c3ccco3)n2)cc1	4.9	15.4*	1.2	10.8	99.5	6.4
Cc1nc2nc(C)c(CCC(=O)Nc3ccc4c(c3)OCO4)c(C)n2n1	4.7	-6.5	1	4.7	104.0	7.4
Cc1ccc(N2CC(C(=O)Nc3ccccn3)CC2=O)cc1 (stereo not drawn)	-2.4	6.1	1.2	62.5*[fluorescence artefact?]	92.7	5.4
C[C@@H](C(=O)N[C@@H](CO)Cc1ccccc1)[C@H]1C[C@]1(C)[C@H](NC(=O)OCc1ccccc1)c1ccccc1	·	·	1.2	·	·	·
CCOc1ccc(Oc2ccc(-c3nnc(-c4ccccc4)o3)cc2[N+](=O)[O-])cc1	·	-4.2	·	·	·	·
CCOc1nc(C)ccc1-c1noc(-c2ccncc2)n1	9.1	-1.2	1.3	-1.7	232.7*[fluorescence artefact?]	-6.0
O=C(COC(=O)C1CCCCC1C(=O)N1CCc2ccccc21)NCc1ccco1 (stereo not drawn)	-7.2	·	1.1	41.7	83.2	50.1*[fluorescence artefact?]
Cc1ccc(C(=O)c2c(C)oc3c2C(=O)C(=O)c2ccccc2-3)cc1	10.3	-4.4	1.5	-8.4	85.2	-12.0
O=C(CSc1nnc(-c2cccs2)n1-c1ccccc1)N1CCCc2ccccc21	1.4	-2.0	1	-42.6	889.5*[fluorescence artefact?]	16.2
Cc1cc2ncn(C3CC(=O)N(Cc4ccc(N5CCCC5=O)cc4)C3=O)c2cc1C (stereo not drawn)	·	0.5	1.1	·	·	·
O=C(CSc1n[nH]c(-c2ccc(S(=O)(=O)N3CCCCC3)cc2)n1)Nc1nccs1	-1.7	11.2	1.8	20.8	136.1	50.3*
CCOC(=O)c1c(NC(=O)CSc2nnc(C)s2)sc2c1CCCCC2	2.8	2.0	1.2	2.0	137.2	1.8
O=C(CN1CCCCC1)N1CCCc2c1c(=O)oc1ccc(OCc3ccccc3)cc21	6.9	7.2	1	-5.2	326.6*[fluorescence artefact?]	0.9
Cc1ccc(-c2cc(C(=O)Nc3cc(C)ccc3C)[nH]n2)c(O)c1	3.7	-2.9	1.1	8.2	122.2	22.2
c1ccc(-c2cn3c(n2)CCC3)cc1	0.4	2.5	1.2	10.3	86.3	-1.9
COc1ccc(-c2nc(N)ncc2Oc2ccccc2Br)c(O)c1	7.8	-0.3	1.1	35.8	240.6*[fluorescence artefact?]	24.0
COc1ccc(-c2nnc(SCC(=O)Nc3sc4c(c3C#N)CCCC4)n2-c2ccccc2)cc1	10.5	-3.9	1.2	6.4	229.5*[fluorescence artefact?]	5.1
Cc1sc2nc(C(C)Nc3ccccc3N3CCOCC3)[nH]c(=O)c2c1C (stereo not drawn)	2.9	11.0	1	-4.6	253.9*	-12.2
Oc1c(C=Nc2cccc3cccnc23)sc2ccccc12	6.2	6.0	0.9	50.8*[fluorescence artefact?]	63.7	78.8*
CCC1=C2CC[C@H]3C(=O)N(CC)C(=O)[C@H]3[C@H]2[C@@]2(Cc3ccccc3)C(=O)N(CC3CC3)C(=O)N2C1=O	·	·	1.1	·	·	·
Oc1c(C(Nc2nc3ccccc3s2)c2ccco2)ccc2cccnc12 (stereo not drawn)	8.2	1.7	1	3.3	105.2	0.3
Cc1ccc(CC(NC(=O)c2ccccc2)C(=O)NCC(=O)O)cc1 (stereo not drawn)	3.7	-2.8	1.1	0.1	104.4	3.2
O=c1[nH]c2cc3c(cc2cc1CN(Cc1cccs1)Cc1nnnn1Cc1ccco1)OCCO3	7.8	4.7	1	49.5	123.8	51.0*
Oc1ccc(-c2cn3c(n2)SCC3)cc1	-7.0	-4.8	·	67.2*[fluorescence artefact?]	113.9	-7.7
SMILES	Calb biofilm kill	EphB4 ephrin blk	MT1-MMP txn act	ERb SRC1 inh	ERa coact pot	ERa coact inh
Cc1c(C(=O)N2CCN(c3ccccn3)CC2)sc2ncnc(N3CCN(c4ccccc4)CC3)c12	4.8	3.3	1.1	17.0	207.1*[fluorescence artefact?]	1.9
CCCn1c(=O)c(C(=O)Nc2nnc(C)s2)c(O)c2ccccc21	-8.2	·	1.1	5.1	87.2	4.8
CSc1nc(NCc2ccco2)c2ccccc2n1	5.7	1.6	·	3.6	98.1	54.5*
O=C(CCC(=O)Nc1nnc(C2CCCCC2)s1)NCC1CCCO1 (stereo not drawn)	6.6	-2.1	1	61.3*	202.7*[fluorescence artefact?]	62.5*
CCOC(=O)c1cc(NC(=O)c2cnccn2)cc(C(=O)OCC)c1	2.2	-12.1	1.1	8.7	178.9	-0.3
Cc1c(C=O)c2ccccc2n1CC(=O)N1CCc2ccccc2C1	5.7	6.2	·	-3.7	110.7	2.3
CCOC(=O)c1c(C)nc(-c2ccccc2)nc1N	·	-2.9	·	5.5	102.8	7.4
Cc1nc2cc(C(F)(F)F)ccc2n1C1CCN(CC(=O)NC(C)(C)C)CC1	0.9	7.6	1	2.6	125.3	-5.9
O=C(c1noc2c1CCCC2)N1CCN(C(c2ccccc2)c2ccccc2)CC1	-2.5	·	1.2	-9.9	239.7*	-11.1
Clc1ccc(-c2nnsc2SCc2ccccc2)cc1	·	-7.0	·	·	·	·
N#CCSc1ncnc2sc3c(c12)CCC3	9.1	-3.0	1.5	44.2	75.4	42.0
Cc1cc(C)nc(NC(=O)CSc2ccccn2)n1	·	·	1	·	·	·
O=C(CSc1nnc(SCC(=O)c2ccco2)s1)c1ccco1	9.3	-0.9	1.2	53.4*	66.8	59.6*
CNc1oc(-c2ccccc2Cl)nc1C#N	-0.4	3.6	1.3	-8.7	95.4	-3.5
Cc1nc(N)c(C#N)c(-c2ccccc2)c1C	3.7	5.0	1	2.1	114.7	-1.1
CCN(CC)CCNC1=CC(=O)OC12CCCCC2	3.5	5.1	1.1	-4.0	105.7	31.0
O=C(NCCCCCCNC(=O)c1ccc(Br)s1)c1ccc(Br)s1	-3.8	1.2	1	58.5*[fluorescence artefact?]	416.9*	82.4*[fluorescence artefact?]
O=c1ccc(/C=C/c2ccccc2)nn1Cc1ccc(Cl)cc1Cl	-2.0	8.1	1.1	9.4	+[fluorescence artefact?]	-2.5
CCCn1nc(C(=O)OCC(=O)c2ccc3c(c2)NC(=O)CO3)c2ccccc2c1=O	5.9	-6.8	1.1	24.4	167.0	73.3*
COc1ccc(C(=O)N2CCCN(C)CC2)cc1S(=O)(=O)N1CCCc2ccccc21	-7.0	·	1.3	-11.4	224.8*	-13.2
N#Cc1cc(N)ccc1Sc1ccc(Cl)cc1	·	0.6	·	·	·	·
CCC(=O)Nc1nc(-c2ccccc2)ns1	2.6	-2.6	1.7	6.7	104.2	7.4
CCCCC(=O)Nc1sc2c(c1C(N)=O)CCC2	3.7	3.4	1.6	-0.9	107.9	-2.0
COc1ccccc1C(=O)Nc1ccc2oc(-c3ccc(F)cc3)nc2c1	4.5	-8.9	1.6	24.7	251.9*	29.2
Brc1cc(Br)c2nc(-c3cccs3)ccc2c1	3.8	-0.6	1.9	-5.4	240.9*[fluorescence artefact?]	-0.3
